# G9a block – G9a (human) methyltransferase inhibition; Q96KQ7; G9a H3K9 monomethylation, AlphaScreen, 2 h; Potency, µM (top dose mostly 102 µM), for the others: at the highest dose activity, negative = inhibition, hits mostly inhibitors; actives 8.8% (n = 350,000); also: % is scaled to controls: 0 for no effect and ±100 for the full control effect; nearly all actives have a fitted effect of over 75% in size
# Target sequence (Q96KQ7 913-1193 limits assumed): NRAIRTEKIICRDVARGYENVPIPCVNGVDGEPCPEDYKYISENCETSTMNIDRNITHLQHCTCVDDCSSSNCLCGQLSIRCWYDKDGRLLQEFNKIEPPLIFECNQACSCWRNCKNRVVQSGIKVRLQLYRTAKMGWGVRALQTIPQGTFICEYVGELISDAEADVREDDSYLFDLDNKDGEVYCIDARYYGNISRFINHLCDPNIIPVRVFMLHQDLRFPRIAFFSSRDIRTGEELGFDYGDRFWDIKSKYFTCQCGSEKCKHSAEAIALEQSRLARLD
#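 Quantitative HTS format: methyltransferase activity on a biotin-tagged H3K9 peptide is measured by AlphaScreen, using a rabbit anti-monomethyl-H3K9 antibody with streptavidin donor and anti-IgG acceptor beads. Final levels are 20 nM enzyme, 500 nM peptide, 20 uM SAM; 2 h RT.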
# L3MBTL1 inh – L3MBTL1 (human) inhibition; AlphaScreen L3MBTL1–H3K9me1 peptide binding; Potency, µM (series often up to 57.1 µM), for inactives: at the top dose activity, negative = inhibition, usual class: inhibitors; actives 0.66% (n = 230,000); also: % is scaled to controls: 0 for no effect and ±100 for the full control effect; nearly all actives have a fitted effect of over 60% in size
#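 First, the protein-peptide complex forms for 30 min at room temperature (L3MBTL1 50 nM, biotinylated H3K9me1 peptide 75 nM). Next, compounds are pin-transferred and incubated 30 min. Finally, AlphaScreen beads are added and read after 30 min.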
# BAZ2B inh – blocks human BAZ2B | AlphaScreen BAZ2B-H3K14Ac peptide displacement | AID 504333 | actives 4.4% (n = 360,000) | Potency, µM (doses to about 114 µM), without a hit: at the highest dose activity change, negative = inhibition, usual class: inhibitors | Q9UIF8; also: % is scaled to controls: 0 for no effect and ±100 for the full control effect; nearly all actives have a fitted effect of over 60% in size
#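 Inhibition is scored as reduced AlphaScreen emission. The BAZ2B/b-H3(5-23)K14Ac complex (50 nM each) in PBS pH 7.4, 0.01% Tween-20 meets compound (up to 110 uM) for 30 min at RT before bead addition.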
# Sfp inh – blocks B. subtilis Sfp PPTase activity; Biochemical Sfp PPTase activity, qHTS; AID 1490; actives 3.5% (n = 310,000); Potency, µM, for the others: largest response in the series, negative = inhibition, usual class: inhibitors; Q9F4F7;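 also: the enzyme is Sfp with the accession as filed and its product quenches rhodamine fluorescence; 0% = enzyme reaction without inhibitor and -100% = no enzyme wells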
#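 Step 1, compound plus 15 nM Sfp-PPTase, 15 min, room temperature. Step 2, add rhodamine-CoA (5 uM) and BHQ-2-YbbR (12.5 uM). Step 3, read 525/598 nm fluorescence at 0 and 30 min.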
# HP1b chromo inh – HP1-beta chromodomain-methylated histone interaction inhibition; P83916; AlphaScreen HP1-beta / biotin-H3K9me3 peptide binding; Potency, µM (titrated, usually from 114 µM), inactives show at the top dose activity change, negative = inhibition, hits mostly inhibitors; actives 0.56% (n = 390,000); AID 540317; also: nearly all actives have a fitted effect of over 70% in size
# Target sequence (P83916 whole entry, looked up): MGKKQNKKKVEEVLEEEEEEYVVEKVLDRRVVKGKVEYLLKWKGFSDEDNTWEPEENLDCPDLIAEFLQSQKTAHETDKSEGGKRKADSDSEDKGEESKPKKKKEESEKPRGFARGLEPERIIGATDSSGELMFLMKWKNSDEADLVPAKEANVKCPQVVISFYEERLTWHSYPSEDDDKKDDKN
#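 AlphaScreen: HP1-beta (50 nM) preformed 30 min with biotin-H3(1-18)K9me3 peptide (50 nM) in PBS pH 7.4, 0.01% Tween-20. Compound added for 30 min at RT, then streptavidin donor/nickel chelate acceptor beads (10 ug/mL) for 30 min.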
# JMJD2A Tudor inh – JMJD2A Tudor domain (human) inhibition; O75164; actives 4.4% (n = 390,000); AlphaScreen JMJD2A-Tudor / H3K4me3 peptide binding; AID 504339; Potency, µM (top dose mostly 114 µM), for the others: top-dose activity change, negative = inhibition, hits mostly inhibitors; also: % is scaled to controls: 0 for no effect and ±100 for the full control effect; nearly all actives have a fitted effect of over 50% in size
# An asterisk follows results filed as active; ? = inconclusive; . = no result given; [ ] = remark or other dose. Compounds with a hit are over-represented: about 12% of the library has one in this group of screens. Calls follow the shape of the dose curve; as a rule, active = well fitted curve in the direction sought with a large enough effect; inconclusive = small, poorly fitted or top-dose-only effect, or another doubt; inactive = no such curve, though single readings can be large; an effect the other way counts as inactive or inconclusive. Potency is read from the fitted curve at half-maximal effect.
SMILES,G9a block,L3MBTL1 inh,BAZ2B inh,Sfp inh,HP1b chromo inh,JMJD2A Tudor inh
C#CCOCCOCCOCCNc1nc(N2CCOCC2)nc(N2CCN(C(=O)[C@H](CO)n3cc([C@@H](N)C(C)C)nn3)CC2)n1,.,11%,.,.,37%,-11%
COc1cc2nc(SCC(=O)Nc3cccc(C)c3)n3nc(-c4ccccc4)nc3c2cc1OC,-22%[59 µM],.,.,.,12%,-5%
CN(C)C1CCN(CCCOc2ccc(-c3ccc(C#N)cc3)cc2)C1 (stereo not drawn),.,.,.,-6%,.,.
O=C(CCn1cnc2onc(-c3ccc(F)cc3)c2c1=O)N1CCN(c2cccc(Cl)c2)CC1,-26%[59 µM],.,-1%[57.1 µM],.,32%,-16%
COc1ccc(CCNC(=O)C(CC(C)C)N2Cc3ccccc3C2=O)c(OC)c1OC (stereo not drawn),-4%[59 µM],.,1%,.,28%,7%
Cc1cc(C)c(NC(=O)CCS(=O)(=O)c2cc3c(cc2Cl)NC(=O)CO3)c(C)c1,7%[59 µM],.,3%,.,35%,-2%
O=S(=O)(Nc1cccc(C(F)(F)F)c1)c1cccnc1,-10%[12.7 µM],.,2%,20%,27%,-24%
COc1ccc2c(c1)C=C(CN1CCN(Cc3ccccc3C)C(CCO)C1)CO2 (stereo not drawn),?,-2%,?,12%,-30%,50µM*
CN1N/C(=C\c2ccccc2)N=C2C(=O)N(C)C(=O)N=C21,.,.,.,.,20%[57 µM],-22%[57.1 µM]
Cc1cc(C)n(-c2nnc(C)c(=O)[nH]2)n1,2µM*,?,7.1µM*,63µM*,20%,1µM*
O=C(NNC(=O)c1cccc(Cl)c1)NNC(=O)c1cccc(Cl)c1,.,-1%,.,.,26%,1%
O=C(COC(=O)/C=C/c1ccco1)NCc1ccco1,32µM*,.,45µM*,50µM*,-10%,79µM*
COc1ccc(C(CC(=O)N2CCCC2)c2c(OC)cc(OC)c3c(-c4ccccc4)cc(=O)oc23)cc1 (stereo not drawn),14%[12.7 µM],.,56µM*,-26%,-16%,50µM*
Nc1c(C(=O)N2CCOCC2)sc2nc(N3CCOCC3)c3c(c12)CCCC3,10µM*,4%,-14%,10µM*,5%,?
Cc1ccc(S(=O)(=O)N2CCN(C(=O)COC(=O)CCOc3ccccc3C)CC2)c(C)c1,11µM*,1%,-9%,.,-1%,-15%
COc1ccc(-c2nnc3n2N=C(c2ccc(OC)cc2OC)CS3)cc1,.,.,.,9%,.,-29%
Cc1nc(N)sc1-c1csc(Nc2ccc(Cl)cn2)n1,10µM*,-15%,?,20µM*,?,?
Cc1ccc2oc(C(=O)N(Cc3ccncc3)CC3CCCO3)c(C)c2c1 (stereo not drawn),?,.,-19%,6%,24%,-9%
Cc1ccc(NC(=O)c2sc3ccccc3c2Cl)cc1,-40%[59 µM],.,0%,.,28%,-2%
C[C@@H]1/C=C\CC(=O)OC[C@H](C)C(=O)N2CCC[C@@H]2C(=O)OC1,.,.,.,24%,.,.
Brc1cccc(C2Nc3cccc4cccc(c34)N2)c1,35µM*,.,?,-20%,-13%,-13%
Cc1nnc(SCC(=O)Nc2cccc(S(=O)(=O)N3CCCCC3)c2)s1,10%[2.33 µM],-1%,-3%,.,13%,-11%
COc1cc(/C=C/c2cccc[n+]2C)ccc1OCC(=O)Nc1ccccc1,45µM*,.,-15%,-12%,9%,-10%
